Experimental data taken from PubChem BioAssay (NCATS).
Values joined by “and” are separate entries in the source; they are usually repeats but may differ in a detail not shown here. Equal entries are not always repeated. Records with an inconclusive call do not appear. Some compounds were tested as several samples or in several runs, with calls that do not always agree. Active and inactive are the calls of the source. Calls follow the shape of the dose curve; as a rule, active = well fitted inhibition curve with a large enough effect; inconclusive = small, poorly fitted or top-dose-only effect; inactive = flat fitted curve, though single readings scatter.

What was measured:
P94_40 = assay: qHTS profiling for inhibitors of Plasmodium falciparum proliferation (AID 504749);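 also: 0% = DMSO vehicle and full inhibition = artemisinin control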; settings: P. falciparum in erythrocytes, SYBR Green DNA, 72 h; series mostly up to 28.7 µM
Method in brief: (§1)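 P. falciparum-infected erythrocytes (0.3% parasitemia, 2.5% hematocrit) incubated with compound 72 h at 37 C, 5% CO2. Parasite DNA detected by SYBR Green after lysis, overnight at room temperature; normalised to 0.29 uM artemisinin and DMSO.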

PAD = assay: as above; settings: P. falciparum in erythrocytes, SYBR Green DNA, 72 h; series mostly up to 28.7 µM
Method in brief: as §1

PC15 = assay: as above; settings: P. falciparum in erythrocytes, SYBR Green DNA, 72 h; series mostly up to 28.7 µM
Method in brief: as §1

PC26 = assay: as above; settings: P. falciparum in erythrocytes, SYBR Green DNA, 72 h; series mostly up to 28.7 µM
Method in brief: as §1

PC49 = assay: as above; settings: P. falciparum in erythrocytes, SYBR Green DNA, 72 h; series mostly up to 28.7 µM
Method in brief: as §1

SC27B = assay: as above; settings: P. falciparum in erythrocytes, SYBR Green DNA, 72 h; series mostly up to 28.7 µM
Method in brief: as §1

TAB109 = assay: as above; settings: P. falciparum in erythrocytes, SYBR Green DNA, 72 h; series mostly up to 28.7 µM
Method in brief: as §1

TAB113 = assay: as above; settings: P. falciparum in erythrocytes, SYBR Green DNA, 72 h; series mostly up to 28.7 µM
Method in brief: as §1

TAB165 = assay: as above; settings: P. falciparum in erythrocytes, SYBR Green DNA, 72 h; series mostly up to 28.7 µM
Method in brief: as §1

W2 = assay: as above; settings: P. falciparum in erythrocytes, SYBR Green DNA, 72 h; series mostly up to 28.7 µM
Method in brief: as §1

CRL-7250 = normal cell line; assay: Cytotoxic Profiling of Annotated Libraries Using Quantitative High-Throughput Screening (AID 1296008); settings: Five cell lines viability, CellTiter-Glo ATP luminescence, 48-72 h; max response: hits give low values; also: potency is read from the fitted curve at half-maximal effect; as to max response: % is scaled to controls: 0 for no effect and ±100 for the full control effect
Method in brief: (§2)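 Cells exposed to compounds for 48 or 72 hr at 37 degrees Celsius. Viability read as ATP-coupled luminescence with CellTiter-Glo after 10 min at room temperature.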

HEK293 = assay: as above; settings: Five cell lines viability, CellTiter-Glo ATP luminescence, 48-72 h; max response: hits give low values
Method in brief: as §2

HaCat [1] = assay: as above; settings: Five cell lines viability, CellTiter-Glo ATP luminescence, 48-72 h; max response: hits give low values
Method in brief: as §2

KB-3-1 = assay: as above; settings: Five cell lines viability, CellTiter-Glo ATP luminescence, 48-72 h; max response: hits give low values
Method in brief: as §2

NIH3T3 = assay: as above; settings: Five cell lines viability, CellTiter-Glo ATP luminescence, 48-72 h; max response: hits give low values
Method in brief: as §2

HACAT [2] = assay: qHTS assay to identify novel small-molecules to repurpose for Merkel cell carcinoma treatment (AID 1296009); settings: MCC and control cell lines, CellTiter-Glo viability, 72 h; also: potency is read from the fitted curve at half-maximal effect
Method in brief: (§3)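 Cells were treated for 72 hr at 37 degree celsius with compounds in 8- or 11-point dose response. Viability was read by CellTiter-Glo luminescence, normalized to no-cell (cytotoxicity) and DMSO controls.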

HEK293T = assay: as above; settings: MCC and control cell lines, CellTiter-Glo viability, 72 h; at 44.8 µM (top of the series) unless noted
Method in brief: as §3

MCC-13 = assay: as above; settings: MCC and control cell lines, CellTiter-Glo viability, 72 h; series mostly up to 46 µM
Method in brief: as §3

MKL-1 = assay: as above; settings: MCC and control cell lines, CellTiter-Glo viability, 72 h; series mostly up to 46 µM
Method in brief: as §3

MCC-26 = assay: as above; settings: MCC and control cell lines, CellTiter-Glo viability, 72 h; series mostly up to 46 µM
Method in brief: as §3

[3] = at 44.8 µM (top of the series) unless noted
Also: nearly all actives have a fitted effect of over 60% in size.

N[C@H](Cc1c[nH]c2ccccc12)C(=O)O
inactive: Potency (P94_40) | Potency (PAD) | Potency (PC15) | Potency (PC26) | Potency (PC49) | Potency (SC27B) | Potency (TAB109) | Potency (TAB113) | Potency (TAB165) | Potency (W2) | max response (CRL-7250) -25% | outcome (HEK293) | outcome (HaCat [1]) | max response (KB-3-1) 5.87% | max response (NIH3T3) 3.07% | outcome (HACAT [2]; [3]) | outcome (HEK293T) | Potency (MCC-13) | Potency (MKL-1)

CC(=O)OCC(=O)[C@@]1(O)[C@H](C)C[C@H]2[C@@H]3CCC4=CC(=O)C=C[C@]4(C)[C@@]3(F)[C@@H](O)C[C@@]21C
inactive: max response (CRL-7250) 0.495% and 1.45% | max response (HEK293) -2.05% | outcome (HEK293) | max response (HaCat [1]) -3.13% and -0.939% | max response (KB-3-1) 31.1% and 2.64% | outcome (KB-3-1) | max response (NIH3T3) 4.69% | outcome (NIH3T3) | outcome (HEK293T) | Potency (MCC-13) | Potency (MCC-26) | Potency (MKL-1)

Cc1nc2n(c(=O)c1CCN1CCC(c3noc4cc(F)ccc34)CC1)CCC[C@H]2O
inactive: max response (CRL-7250) -3.73% | outcome (CRL-7250) | max response (HEK293) -1.89% | outcome (HEK293) | outcome (HaCat [1]) | max response (KB-3-1) -12.7% and -2.14% | max response (NIH3T3) 1.23% | outcome (NIH3T3) | outcome (HACAT [2]; at 17.4 µM (top of the series)) | outcome (HACAT [2]; at 44.8 µM (top of the series)) | outcome (HEK293T) | Potency (MCC-13) | Potency (MCC-26) | Potency (MKL-1)

CC(=O)O[C@]1(C(C)=O)CC[C@H]2[C@@H]3C[C@H](C)C4=CC(=O)CC[C@]4(C)[C@H]3CC[C@@]21C
inactive: outcome (CRL-7250) | max response (HaCat [1]) -32.7% and 2.19% | max response (KB-3-1) 9.44% | outcome (KB-3-1) | max response (NIH3T3) -18.3% | outcome (NIH3T3) | Potency (MCC-13) | Potency (MCC-26) | Potency (MKL-1)
active: Potency (HEK293) 15 µM

CC(O)(P(=O)(O)O)P(=O)(O)O
inactive: Potency (P94_40) | Potency (PAD) | Potency (PC15) | Potency (PC26) | Potency (PC49) | Potency (SC27B) | Potency (TAB109) | Potency (TAB113) | Potency (TAB165) | Potency (W2) | max response (CRL-7250) 0.923% | outcome (HEK293) | outcome (HaCat [1]) | max response (KB-3-1) 0.618% | max response (NIH3T3) 0.0838% | outcome (HACAT [2]; [3]) | outcome (HEK293T) | Potency (MCC-13) | Potency (MCC-26) | Potency (MKL-1)

CC(=O)N(O)CCCCCNC(=O)CCC(=O)N(O)CCCCCNC(=O)CCC(=O)N(O)CCCCCN
inactive: Potency (P94_40) | Potency (PAD) | Potency (PC15) | Potency (PC26) | Potency (SC27B) | Potency (TAB109) | Potency (TAB113) | Potency (TAB165) | Potency (W2) | max response (HaCat [1]) -20.9% | max response (KB-3-1) 1.85%
active: Potency (CRL-7250) 2.99 µM | Potency (HEK293) 52.4 nM and 9.44 µM | Potency (HaCat [1]) 1.32 µM | Potency (MKL-1) 3.35 µM
